The values below come from PubChem BioAssay AID1878 (Sanford-Burnham Center for Chemical Genomics, 2009).

Molecules are shown by their SMILES. Screen size: about 1,000 compounds; about 200 (20%) were called active. The list is a sample of the results. Results with a measured potency or affinity are listed apart. A number with no mark means an inactive call. No stated cut-off is given here; in the data, active means inhibition above about 55%; inactive means the rest.

One may read the inhibition as the relative decrease from the control value, in per cent.

For the test, the target named is Dual specificity protein phosphatase 3 (Homo sapiens) (UniProt P51452). In words: VHR1 phosphatase inhibitors, biochemical (AID 1878). The conditions noted are these: recombinant VHR phosphatase, fluorogenic substrate; at 13.3 µM; hits give high values.
Chain of Dual specificity protein phosphatase 3 (Homo sapiens) (P51452 whole entry, looked up): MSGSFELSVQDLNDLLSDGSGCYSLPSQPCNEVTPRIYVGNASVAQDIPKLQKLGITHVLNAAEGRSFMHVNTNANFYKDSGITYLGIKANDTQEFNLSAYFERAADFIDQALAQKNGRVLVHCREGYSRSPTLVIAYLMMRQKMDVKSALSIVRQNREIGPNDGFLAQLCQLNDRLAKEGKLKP
Turning to `COCCn1c(SCC(=O)Nc2cccc(C)n2)nnc1-c1ccco1`, the inhibition is 3.1%.

Take `Cc1ccc(S(=O)(=O)N(C)C)cc1NC(=O)COC(=O)/C=C/c1cnc2ccccc2n1`: the inhibition was 10.1%.

With `COc1ccc(CN2C(=O)c3cccnc3C2=O)cc1S(=O)(=O)NC1CCCCC1`, the inhibition is -2.5%.

`Nc1ccc(C(=O)N(CCO)CCO)cc1`: the inhibition is 4.4%.

As to `CC#CC#Cc1cccc(=O)o1`, the inhibition was 42.9%.

Take `COc1cccc(CNc2cc(C)ccn2)c1O`: the inhibition was -6.7%.

With `CC(C)N(C)Cc1nnnn1CC(=O)N(C)Cc1ccc(F)cc1`, the inhibition is 0.7%.

Take `Cc1cccc(CC(=O)Nc2cccnc2)c1`: the inhibition was -5.3%.

As to `Cc1cc(C)c(S(=O)(=O)c2cccc(Br)c2C)c(=O)[nH]1`, the inhibition was 9.5%.

On to `O=C(c1ccccc1)C1CCN(C(=O)c2ccc(Cl)cc2)CC1`, for which the inhibition is -17.9%.

On to `CC1(c2ccc3ccccc3c2)NC(=O)NC1=O` (configuration not stated), for which the inhibition was -8.8%.

With `CC(=O)c1ccc(S(=O)(=O)Nc2ccc(N3CCOCC3)cc2)cc1`, the inhibition is -2%.

As to `N=C1/C(=C\c2ccc(-c3ccc(C(=O)O)cc3)o2)C(=O)N=C2SC=C(c3ccccc3)N12`, the inhibition was 97.1% (active).

In the case of `Cc1ccc(C(C(=O)NC2CCCC2)N(Cc2ccc(F)cc2)C(=O)c2snc(C(N)=O)c2N)o1` (configuration not stated), the inhibition was 10.6%.

As to `O=C(CCCCCN1C(=O)[C@@H]2Cc3ccccc3CN2C1=O)Nc1ccccc1F`, the inhibition is 11%.

Take `Cc1ccc2nc(N3CCN(C)CC3)c(C=O)c(=O)n2c1`: the inhibition was 2.4%.

Take `NC(=O)c1ccc(NC(=O)CS(=O)(=O)c2cn(CC(=O)N3CCCCC3)c3ccccc23)cc1`: the inhibition was -15.1%.

With `COc1ccc(NC(=O)CN(C)S(=O)(=O)c2ccc3[nH]c(=O)oc3c2)cc1`, the inhibition is 12.6%.

For `CCN(CC)C(=O)Cn1cc(C(=O)C(=O)NCCCN2CCCCC2)c2ccccc21`, the inhibition was 1.8%.

Consider `COc1cccc(NC(=O)CCc2nc(-c3cccs3)no2)c1`, for which the inhibition is 11.2%.

For `NC(=O)c1cc2ccccc2o/c1=N\NC(=O)c1ccccc1O`, the inhibition was 98.4% (active).

As for `COc1cc(NC(=O)CSc2ncnc3sc4c(c23)CCCC4)c(C(=O)O)cc1OC`, the inhibition was 55.5% (active).

Consider `CCC(=O)N1CCc2cc(S(=O)(=O)CCC(=O)NCc3ccc(OC)cc3)ccc21`, for which the inhibition was 20%.

For the compound `CC1CCCN(CCCNC(=O)C2CC(=O)N(CCc3ccccc3)C2)C1` (configuration not stated), the inhibition is -5.4%.

Take `O=S(=O)(Nc1ccc2ccccc2n1)c1ccccc1Cl`: the inhibition was 3.5%.

With `Cc1ccc(NC(=O)CCS(=O)(=O)c2ccc3c(c2)NC(=O)C(C)S3)nc1` (configuration not stated), the inhibition is -1.8%.

As to `COCCNC(=O)c1cccc(OC2CCN(C(C)COc3ccccc3)CC2)c1` (configuration not stated), the inhibition is -14.8%.
